# High-throughput results: PubChem, several laboratories
# This is a sample that favours compounds with a hit; in the whole collection about 4.6% have one here.
# FXN GAA850 act = frataxin GAA850 promoter activation. HEK293 lucGAA850 FXN promoter luciferase reporter, 24 h; percent of 10 µM SAHA response. activation, % at 6 µM. 360,000 tested, 0.56% active. AID 540364;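 active = activation above the average of all compounds screened plus 3 SD, cutoff fixed separately per campaign, cut at about 7.5% in these data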;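 also: 0% = DMSO wells and 100% = 10 µM SAHA wells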
# AHR act = activates the human aryl hydrocarbon receptor | P35869 | AHR-responsive luciferase reporter cells, luminescence | activation, % at 5 µM | 320,000 tested, 2.5% active; in the data active = activation above about 47%;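 also: 0% = vehicle wells and 100% = reference agonist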
# Target sequence (P35869 whole entry, looked up): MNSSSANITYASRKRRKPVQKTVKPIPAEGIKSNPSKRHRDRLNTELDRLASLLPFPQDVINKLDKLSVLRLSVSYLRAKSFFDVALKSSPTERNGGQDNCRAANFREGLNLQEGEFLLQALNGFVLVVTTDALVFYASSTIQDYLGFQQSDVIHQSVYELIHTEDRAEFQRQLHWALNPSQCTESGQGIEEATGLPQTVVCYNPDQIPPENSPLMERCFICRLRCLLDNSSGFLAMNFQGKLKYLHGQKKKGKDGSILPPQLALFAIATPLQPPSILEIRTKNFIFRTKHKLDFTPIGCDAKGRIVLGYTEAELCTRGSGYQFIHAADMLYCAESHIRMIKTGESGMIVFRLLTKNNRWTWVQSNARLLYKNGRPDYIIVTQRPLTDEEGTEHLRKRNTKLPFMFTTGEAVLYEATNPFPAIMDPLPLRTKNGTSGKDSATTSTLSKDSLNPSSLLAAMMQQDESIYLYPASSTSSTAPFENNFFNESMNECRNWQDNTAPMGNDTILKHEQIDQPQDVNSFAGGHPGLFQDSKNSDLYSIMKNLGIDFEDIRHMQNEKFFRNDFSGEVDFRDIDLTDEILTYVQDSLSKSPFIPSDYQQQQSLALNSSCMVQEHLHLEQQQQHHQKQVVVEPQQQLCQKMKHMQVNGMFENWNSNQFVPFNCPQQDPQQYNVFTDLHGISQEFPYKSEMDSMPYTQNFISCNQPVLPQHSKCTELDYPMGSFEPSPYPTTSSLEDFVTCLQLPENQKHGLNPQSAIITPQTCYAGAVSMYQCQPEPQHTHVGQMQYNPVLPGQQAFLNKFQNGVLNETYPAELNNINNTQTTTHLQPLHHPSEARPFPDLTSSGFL
# HSF-1 act = increases HSF-1 driven luciferase reporter signal | NIH3T3-HGL HSF-1 luciferase reporter, MG132, 8 h; 100% = twice DMSO control signal | activation, % at 9 µM | 300,000 tested, 1.7% active | AID 504408;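 active = mean replicate activation of at least 50% with a set share of replicates each reaching 50%; inconclusive = only one of those two conditions met; inactive = mean below 50% and too few replicates reaching it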;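 also: 0% = median of the neutral control wells and 100% = twice that signal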
# HSF1 inh = HSF1 inhibition; NIH3T3-HGL HSE-luciferase, MG132-induced, luminescence 8 h; hits give low values; activity change, negative = inhibition, % at 7.5 µM (by protocol); 300,000 tested, 0.77% active; AID 2098;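 active = more than half of replicate wells show activity change below -50%, luminescence cut by over half; inconclusive = some wells, but at most half, below -50%; inactive = no replicate well below -50%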;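 also: luciferase reports HSF-1 transcriptional activity via heat shock element; 0% = median of DMSO wells and -100% = zero luminescence signal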
# Numbers without * were called inactive; ? = inconclusive; / = no result given.
SMILES,FXN GAA850 act,AHR act,HSF-1 act,HSF1 inh
CC(C)(C)C(=O)Cn1c(=N)n(Cc2ccccc2)c2ccccc21,0.8,1.1,9.6,6.5
O=C(NCCc1ccc(Cl)cc1)c1ccc2nccnc2c1,1.4,5.0,60.4*,42.7
O=C1C(Cl)=C(Nc2ccc3cn[nH]c3c2)C(=O)c2ccccc21,-14.1,70.3*,-88.9,-89.8*
CN(Cc1ccccc1)C(=O)c1cc2cc(F)ccc2[nH]1,0.5,62.4*,14.6,5.1
CCCC(=O)Nc1cccc(Oc2nc(C)cc(C)c2C#N)c1,1.1,58.4*,3.2,-6.4
Cc1ccc(-c2nc(-c3ccncc3)no2)cc1C,2.3,6.3,59.9*,29.4
CCOc1ccc(Cn2ccnc2)cc1[N+](=O)[O-],2.2,63.6*,-9.5,-0.5
Cc1ccc(CN2CC(=O)N3[C@H]4c5cc(Cl)ccc5OC[C@@H]4[C@H](c4ccccc4)[C@]3(C)C2=O)cc1,0.6,-0.1,/,/
CCC1(c2ccccc2)NC(=O)N(CC(=O)NNC(=O)CCN2CCN(c3ccccc3)CC2)C1=O (centres undefined),0.9,-1.0,-15.2,1.4
CC(NC(=O)c1ccccc1OC(F)F)c1ccc(-n2ccnc2)cc1 (centres undefined),0.0,71.1*,19.4,-2.0
Cc1cc(C)cc(NC(=O)CSc2nnnn2-c2cccnc2)c1,0.8,18.5,5.4,-1.7
Cc1[nH]c2ccccc2c1CCCO,/,/,14.7,0.2
COc1cccc(NC(=O)CSc2nnc(-c3cc(C)n(-c4ccccc4)c3C)o2)c1,-10.6,-3.6,-66.2,-53.3*
CCOP(=O)(OCC)/C(=C/N1CCCCC1)NC(=O)c1ccccc1,-1.2,63.9*,1.0,-7.6
CNC(=S)N/N=C(\C)c1ccc2c(c1)OCCO2,1.5,48.4*,-9.4,-12.1
O=C(CSc1nncc2ccccc12)Nc1cccc(O)c1,-0.6,0.9,66.5*,28.5
CC(=O)N1c2ccc(S(=O)(=O)NCC3CCC(C(=O)N4CCCC(C)C4)CC3)cc2CC1C (centres undefined),-1.0,0.3,-11.7,-3.0
Cc1ccc(C2=NN(S(C)(=O)=O)C(c3ccc4c(c3)OCO4)C2)cc1 (centres undefined),4.6,18.4,79.8*,55.0
COc1cc(/C=C2\NC(=S)NC2=O)ccc1OCc1cccc(C(=O)O)c1,6.6,4.7,-16.6,-12.3
COc1ccc([C@@H]2[C@@H]3C(=O)N(C(C)(C)C)C(=O)[C@@H]3[C@]3(CC(C)C)C(=O)N(c4ccc(C(F)(F)F)cc4)C(=O)N23)cc1,2.0,2.1,-9.4,-0.4
O=C(c1ccc(-c2cc(Cl)ccc2Cl)o1)N1CCOCC1,6.3,2.4,3.2,5.3
Cc1cccc(N(C(=O)c2ccc(CN3CCOCC3)o2)C(C(=O)NC(C)(C)C)c2ccc(F)cc2)c1 (centres undefined),-3.3,5.3,64.0*,7.7
O=C(NCCc1cn2ccccc2n1)c1cc(COc2c(F)cccc2F)on1,3.8,9.6,0.9,-1.0
COc1ccc2cc(C#N)c(SCC(=O)N3CCCC3)nc2c1,1.6,6.4,5.4,-1.1
CCOc1ccc(Br)cc1CNc1ccc2c(c1)OCCO2,-5.3,18.7,-62.5,-56.4*
SMILES,FXN GAA850 act,AHR act,HSF-1 act,HSF1 inh
Cc1nn(-c2ccccc2)c2c1C(c1c(C)[nH]c(C#N)c1C)C(C#N)=C(N)O2 (centres undefined),0.2,14.6,-2.8,-0.6
NNC(=O)c1cc(-c2ccccc2)sc1N,-0.6,55.9*,12.5,12.9
Cc1cc(C(=O)CN2C(=O)C(=O)N(Cc3ccccc3)C2=O)c(C)n1-c1ccc2c(c1)OCCO2,-1.0,2.3,-68.4,-70.4*
CCOc1cc(NC(=O)CC(C)C)c(OCC)cc1NC(=O)CCn1nnc2ccccc21,0.7,1.7,56.9*,12.5
O=C(NC(=S)NC(=O)c1ccccc1F)c1ccccc1F,4.0,0.2,-4.7,-3.6
O=C(CSc1ncc(-c2ccccc2)n1-c1ccccc1)NCc1ccco1,-1.0,-1.4,-0.5,4.9
COc1ccc(NC(=S)N2CCc3ccccc32)cc1OC,1.6,53.0*,23.5,9.9
CCN(C(=O)c1cccs1)c1nc(-c2ccc(OC)cc2)cs1,3.1,6.2,25.1,27.1
O=C(O)c1ccc(-c2ccc(-c3ccccc3)cc2)s1,1.6,-6.6,-50.9,-50.7*
CCCN1CCN(CCCNC(=O)c2ccc3c(Cl)c4c(nc3c2)CCCC4)CC1,-2.2,-8.2,159.6*,111.7
Cc1ccccc1NC(=O)c1cccc(S(=O)(=O)Oc2ccc([N+](=O)[O-])cc2)c1,2.4,-0.2,2.0,-2.7
CCc1cc2ccc(OC)cc2nc1SCC(=O)NNC(=O)c1ccco1,2.4,52.6*,36.5,8.0
O=C(COc1ccc(S(=O)(=O)N2CCOCC2)cc1)N1CCCCCC1,1.8,-0.1,6.8,-3.8
CCO[C@H]1OC(C(=O)O)=C[C@@H](C2CC2)[C@@H]1CCCO,/,2.7,2.2,-4.7
COc1cccc(OCc2cc(C(=O)N(Cc3nccn3C)C(C)C)no2)c1,-1.0,0.7,0.8,1.8
Cc1[nH][nH]c(=O)c1N=Nc1ccc(Cl)cc1,0.7,51.0*,6.8,-3.1
CCOc1ccccc1NC(=O)Nc1ccc(Cl)cc1,0.6,52.7*,-12.9,-13.0
COc1nonc1NCn1nc(C)cc1C,-0.1,12.7,-31.7,-9.6
CC1CCCN(c2ncnc3c2cnn3-c2ccc(Cl)cc2)C1 (centres undefined),-14.8,-2.6,-91.7,-90.2*
CCN(CC)S(=O)(=O)c1cccc(C(=O)Nc2cc3oc4ccccc4c3cc2OC)c1,-2.2,10.6,13.0,0.1
COc1ccc(C(=O)/C=C/Nc2ccccn2)c(OC)c1,3.3,-5.0,74.0*,35.3
CCOC(=O)c1nnc(-c2ccccc2)nc1Sc1ccccc1Cl,-5.1,8.1,159.4*,130.0
O=C(Cc1ccc(Cl)c(Cl)c1)Nc1cccnc1,0.5,14.5,0.9,8.9
C=CCOc1ccc(/C(CC)=N/O)c(OC)c1,2.3,8.1,23.8,9.1
CCOC(=O)N1CCN(C(=O)c2ccc(CS(=O)(=O)c3c(Cl)cccc3Cl)o2)CC1,1.5,1.3,-81.6,-77.4*
SMILES,FXN GAA850 act,AHR act,HSF-1 act,HSF1 inh
c1ccc(Nc2nc3ccccc3[nH]2)nc1,0.1,45.4,62.4*,13.6
CC(C(=O)NC1CCCCC1)N1C(=O)C2C3C=CC(C3)C2C1=O (centres undefined),0.0,5.0,-0.7,-0.3
OC1OC[C@@H](O)[C@H](O)[C@H]1O (some centres undefined),/,1.0,-77.2,-72.1*
CCOc1ccc(Nc2ncnc3ccc([N+](=O)[O-])cc23)cc1,-8.2,50.3*,-43.2,-39.8
CCN=c1scc(-c2cccs2)n1/N=C/c1cc(OC)ccc1O,2.3,1.2,/,/
CCN(CC)c1ccc(/C=N/NC(=O)c2ccc(Br)o2)cc1,1.3,88.1*,18.5,18.1
Cc1cc2ccccn2c1C(=O)Nc1ccccc1,1.1,59.5*,-12.6,3.3
O=C(CCc1c[nH]c2ccccc12)NCCc1ccc(Cl)cc1,-1.4,1.9,54.8*,17.5
